Results filed as inconclusive are left out. Activity calls are given as the source filed them.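 The calls were made as follows, unless noted: active = viability loss from added drug above about 55%, and viability with drug at most 40%, in both replicates (limit read from the data, passing the limit was not always enough); inconclusive = both conditions met in only one replicate; inactive = neither replicate meets both conditions.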
Legend:
[1] = reducers of endogenous Her2 protein level, primary screen, SKBR3 breast tumor cells, AlphaScreen, ATP viability (AID 461;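 active = Her2 level under about 52% in both replicate screens, with viability over 70% of control, limit read from the data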;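 as to Her2 level: lower value means less Her2 protein in the cells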;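 as to viability: percent of carrier control wells set as 100% viability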); conditions: 18-24 h, measured here: SKBR3 viability, ATP luminescence, at 10 µM
[2] = target: Receptor tyrosine-protein kinase erbB-2 (Homo sapiens) (UniProt P04626); assay: as above; conditions: 18-24 h, at 10 µM, stronger effect = lower value
Sequence of Receptor tyrosine-protein kinase erbB-2 (Homo sapiens) (P04626 whole entry, looked up): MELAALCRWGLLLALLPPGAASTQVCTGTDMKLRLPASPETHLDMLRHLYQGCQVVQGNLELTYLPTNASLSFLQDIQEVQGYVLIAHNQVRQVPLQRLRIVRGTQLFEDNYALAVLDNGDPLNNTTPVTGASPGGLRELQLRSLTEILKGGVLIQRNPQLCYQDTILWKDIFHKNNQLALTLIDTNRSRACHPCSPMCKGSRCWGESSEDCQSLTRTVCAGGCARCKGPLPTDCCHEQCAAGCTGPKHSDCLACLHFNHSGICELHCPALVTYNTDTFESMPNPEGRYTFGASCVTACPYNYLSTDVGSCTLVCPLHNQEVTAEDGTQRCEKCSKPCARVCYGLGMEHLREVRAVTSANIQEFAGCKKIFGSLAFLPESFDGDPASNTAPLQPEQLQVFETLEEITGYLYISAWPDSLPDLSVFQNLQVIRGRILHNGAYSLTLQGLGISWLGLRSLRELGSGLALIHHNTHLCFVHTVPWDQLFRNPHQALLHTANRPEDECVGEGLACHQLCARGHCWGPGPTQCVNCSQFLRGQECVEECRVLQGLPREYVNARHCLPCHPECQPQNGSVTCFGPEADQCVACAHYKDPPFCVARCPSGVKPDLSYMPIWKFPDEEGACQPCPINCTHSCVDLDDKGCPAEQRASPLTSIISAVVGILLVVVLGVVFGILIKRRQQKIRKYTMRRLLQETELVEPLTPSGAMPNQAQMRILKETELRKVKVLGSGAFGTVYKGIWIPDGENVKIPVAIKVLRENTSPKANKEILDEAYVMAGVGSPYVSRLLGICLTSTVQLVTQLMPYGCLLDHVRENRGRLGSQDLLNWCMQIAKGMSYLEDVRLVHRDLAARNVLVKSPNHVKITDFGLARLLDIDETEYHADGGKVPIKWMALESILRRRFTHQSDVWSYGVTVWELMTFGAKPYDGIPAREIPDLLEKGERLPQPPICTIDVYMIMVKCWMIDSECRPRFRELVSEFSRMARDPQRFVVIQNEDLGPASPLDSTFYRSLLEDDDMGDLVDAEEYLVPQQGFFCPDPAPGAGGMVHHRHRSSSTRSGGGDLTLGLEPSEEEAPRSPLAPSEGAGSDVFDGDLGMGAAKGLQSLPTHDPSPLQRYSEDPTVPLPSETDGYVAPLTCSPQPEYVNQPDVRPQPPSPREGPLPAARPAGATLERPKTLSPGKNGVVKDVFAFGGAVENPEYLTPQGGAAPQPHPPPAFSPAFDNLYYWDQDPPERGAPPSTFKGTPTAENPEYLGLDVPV

[3] = SK-BR-3 cell growth inhibitors, pilot screen, 24 h, human (AID 572;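 active = viability at or below 10% of carrier control in both of two separate runs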;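 also: compound exposure lasted between 18 and 24 h rather than exactly 24 h; 100% = carrier-treated control wells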); conditions: SK-BR-3 viability, CellTiter-Glo luminescence, at 10 µM, stronger effect = lower value
[4] = HUVEC growth inhibition – cell-based, human, primary screen (AID 575;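 active = viability at or below 30% in both replicate assays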;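 also: 100% = median of untreated cell wells with 0.1% DMSO on each plate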); conditions: HUVEC proliferation, CellTiter-Glo luminescence, 72 h; at 10 µM; stronger effect = lower value
[5] = growth inhibitors of H69AR lung tumor, primary screen, human, duplicate replicates (AID 580;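 active = viability at or under a set limit in both replicates, limit being median viability minus 3 SD, cut at about 48% in these data, passing the limit was not always enough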;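 also: 100% = mean luminescence of untreated wells and 0% = no signal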); conditions: H69AR lung tumor cells viability, ATP luminescence, 72 h; at 10 µM; stronger effect = lower value
[6] = reversal of MRP1-mediated doxorubicin resistance, pilot screen, H69AR cells, doxorubicin co-treatment (AID 601); conditions: CellTiter-Glo, 72 h, at 10 µM; for differential viability (reversal): stronger effect = higher value
[7] = 384-well plate pilot, post-Golgi transport modulator project, inhibition of yeast transport mutant growth (AID 636; in the data active = inhibition above about 31%); conditions: absorbance 615 nm, about 18 h, stronger effect = higher value
[8] = growth suppression of yeast trafficking mutant, preliminary HTS, modulators of trafficking downstream of Golgi apparatus project, 1536-format plate, OD 615 nm (AID 637; in the data active = inhibition above about 30%); conditions: yeast transport mutant growth, absorbance 615 nm, 18 h; stronger effect = higher value
[9] = OD615 S. cerevisiae growth inhibition, permissive medium, pilot counter-assay, permissive growth control for S. cerevisiae lifespan shortening project (AID 705;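 active = growth inhibition above 25% in both replicates, a cutoff set 3 SD above the mean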); conditions: OD615, 24 h, at 10 µM, stronger effect = higher value
[10] = Restrictive medium S. cerevisiae growth inhibition, OD615, pilot screen of yeast lifespan reduction project, restrictive growth control (AID 706;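 active = growth inhibition above a set limit, 3 SD over mean compound inhibition, in both replicates, cut at about 43% in these data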;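 also: modified DeaD lifespan yeast strain shifted to restrictive glucose medium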); conditions: OD615, 48 h, at 10 µM, stronger effect = higher value
[11] = viability gain of MRP-1-high H69AR cells under doxorubicin, pilot screen, MRP-1 activator project, CellTiter-Glo, duplicate (AID 807;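 active = viability increase at or above a cutoff of the median across tested compounds plus 3 SD, cut at about 8.5% in these data, passing the limit was not always enough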;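 also: compound pretreatment 18-22 h then 72 h combined with doxorubicin; 0% = doxorubicin alone and 100% = vehicle without doxorubicin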); conditions: H69AR viability with doxorubicin, CellTiter-Glo luminescence; at 10 µM; stronger effect = higher value
[12] = growth suppression of beta-catenin knockout HCT116, pilot screen, human colon tumor cells (AID 823;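 active = cell viability at or below a set limit in both duplicate runs, the limit being the all-compound median minus 4 SD, cut at about 23% in these data, passing the limit was not always enough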;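 also: 0% = wells killed by 20 µM Hyamine and 100% = untreated DMSO cell wells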); conditions: CellTiter-Glo, 60 h, at 10 µM, stronger effect = lower value
[13] = growth suppression of PTEN-deleted HCT116, pilot screen, cell-based, HCT116 clonal line, CellTiter-Glo (AID 824;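 active = viability at or below 27.92% in each of two runs, the all-compound median minus 4 SD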;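 also: 0% = 20 µM Hyamine control and 100% = vehicle cell control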); conditions: 60 h, at 10 µM, stronger effect = lower value
[14] = inhibitors of the yeast RAM network, pilot screen, dse1pr::URA3 reporter, 5-FOA selection (AID 869;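 active = inhibition over a set limit, the all-compound mean plus 3 SD, in both replicate runs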;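 also: 0% = DMSO wells with no growth and 100% = 10 µM 1-NA-PP1 with full growth; RAM network block rescues cells from 5-FOA so hits raise OD615 growth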); conditions: S. cerevisiae dse1pr::URA3 5-FOA growth, OD615, 2 d; at 10 µM; stronger effect = higher value; strain carries analog-sensitive mutant Cbk1 kinase
[15] = RAM signaling pathway blockade in yeast – S. cerevisiae, Pdr1DBD-CYC8 efflux-inhibited sensitized strain, primary screen (AID 1298;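 active = RAM network inhibition above 8.4% in each of two replicates, 3 SD over the compound average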;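 also: 0% = DMSO untreated cells without growth and 100% = 10 µM 1-NA-PP1 full growth; higher means more yeast growth rescued from 5-FOA killing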); conditions: S. cerevisiae cbk1-as DSE1-URA3 strain, 5-FOA growth OD615, 2 d; at 50 µM; stronger effect = higher value
[16] = H69AR cells + 2 uM doxorubicin, measured here: viability with 2 uM doxorubicin, stronger effect = lower value
[17] = H69AR cells, compound alone cytotoxicity

CC(NC(=O)c1noc2c1CCCCC2)c1ccccc1 (stereo not given)
85.5%: viability [1]
110%: viability [6, 17]
91.7%: viability [6, 16]
inactive: Her2 level [2] 93.5% | viability [3] 85.5% | viability [4] 89.1% | viability [5] 110% | differential viability (reversal) ([6]; H69AR cells + 2 uM doxorubicin) 18.1% | inhibition [7] -3.59% | inhibition [8] -2% | growth inhibition [9] -16.4% | growth inhibition [10] -14.1% | viability increase [11] 1.66% | viability [12] 100% | viability [13] 102% | inhibition [14] -0.27% | RAM network inhibition [15] 1.85%

Cc1cccc(-n2ncc3c(NCCCO)ncnc32)c1
inactive: Her2 level [2] 118% | viability [3] 95.5% | viability [4] 86.4% | viability [5] 88.3% | differential viability (reversal) ([6]; H69AR cells + 2 uM doxorubicin) 7.59% | inhibition [7] 2.4% | inhibition [8] -2.5% | growth inhibition [9] -12.1% | growth inhibition [10] -8.93% | viability increase [11] 0.27% | viability [12] 112% | viability [13] 104% | inhibition [14] 0.64% | RAM network inhibition [15] -0.67%
95.5%: viability [1]
88.3%: viability [6, 17]
80.7%: viability [6, 16]

CC(=O)Nc1ccc(S(=O)(=O)N2CCN(C(=O)CCC3CCCC3)CC2)cc1
84%: viability [1]
inactive: Her2 level [2] 98.5% | viability [3] 84% | viability [4] 99% | viability [5] 92.9% | differential viability (reversal) ([6]; H69AR cells + 2 uM doxorubicin) -9.75% | inhibition [7] -1.2% | inhibition [8] -4.35% | growth inhibition [9] 0.295% | growth inhibition [10] -1.04% | viability increase [11] -2.79% | viability [12] 78.7% | viability [13] 81.8% | inhibition [14] 0.505% | RAM network inhibition [15] 2.16%
103%: viability [6, 16]
92.9%: viability [6, 17]

O=C(CC1(O)C(=O)Nc2ccccc21)c1ccc2c(c1)OCO2 (stereo not given)
inactive: Her2 level [2] 93.5% | viability [3] 104% | viability [4] 87.5% | viability [5] 76.3% | differential viability (reversal) ([6]; H69AR cells + 2 uM doxorubicin) -12.3% | inhibition [7] 0.78% | inhibition [8] -3% | growth inhibition [9] -7.81% | growth inhibition [10] -21.3% | viability increase [11] -2.13% | viability [12] 97.2% | viability [13] 96.5% | inhibition [14] 2.9% | RAM network inhibition [15] 4.82%
88.5%: viability [6, 16]
76.3%: viability [6, 17]
104%: viability [1]

COc1cccc(NC(=O)c2nnn(Cc3ccc(Br)cc3F)c2N)c1
98%: viability [1]
69.2%: viability [6, 16]
72%: viability [6, 17]
inactive: Her2 level [2] 89% | viability [3] 98% | viability [4] 59.4% | viability [5] 72% | differential viability (reversal) ([6]; H69AR cells + 2 uM doxorubicin) 2.77% | inhibition [7] -3.33% | inhibition [8] 2.46% | growth inhibition [9] -7.21% | growth inhibition [10] -5.7% | viability increase [11] -0.51% | viability [12] 94.5% | viability [13] 95.7% | inhibition [14] 1.61% | RAM network inhibition [15] 5.85%

Cc1ccc(S(=O)(=O)N2CCC(C(=O)N3CCN(Cc4ccccc4)CC3)CC2)cc1
inactive: Her2 level [2] 91% | viability [3] 99% | viability [4] 100% | viability [5] 85.3% | differential viability (reversal) ([6]; H69AR cells + 2 uM doxorubicin) -15.4% | inhibition [7] -1.73% | inhibition [8] -0.33% | growth inhibition [9] -8.33% | growth inhibition [10] 0.335% | viability increase [11] 1.01% | viability [12] 90.5% | viability [13] 92.6% | inhibition [14] 2.2% | RAM network inhibition [15] 4.44%
101%: viability [6, 16]
85.3%: viability [6, 17]
99%: viability [1]

COc1ccccc1NC(=O)N(C1CCCC1)C1CCN(C(C)=O)CC1
87.6%: viability [6, 16]
77.5%: viability [1]
88.3%: viability [6, 17]
inactive: Her2 level [2] 89.5% | viability [3] 77.5% | viability [4] 112% | viability [5] 88.3% | differential viability (reversal) ([6]; H69AR cells + 2 uM doxorubicin) 0.61% | inhibition [7] 0.77% | inhibition [8] -8.83% | growth inhibition [9] -2.26% | growth inhibition [10] -27.4% | viability increase [11] -2.01% | viability [12] 92.4% | viability [13] 94.7% | inhibition [14] 0.72% | RAM network inhibition [15] 5%

O=C(O)COc1ccc(S(=O)(=O)NCCc2ccccc2)cc1
inactive: Her2 level [2] 103% | viability [3] 105% | viability [4] 115% | viability [5] 106% | differential viability (reversal) ([6]; H69AR cells + 2 uM doxorubicin) 27.5% | inhibition [7] -6.4% | inhibition [8] 2.62% | growth inhibition [9] -6.59% | growth inhibition [10] 10.2% | viability increase [11] -0.3% | viability [12] 108% | viability [13] 96.2% | inhibition [14] 1.84% | RAM network inhibition [15] -2.61%
106%: viability [6, 17]
105%: viability [1]
78.8%: viability [6, 16]

Nc1nc2n(n1)C(c1c(F)cccc1Cl)CC(c1ccc(F)cc1)N2 (stereo not given)
102%: viability [1]
89.6%: viability [6, 16]
inactive: Her2 level [2] 91.5% | viability [3] 102% | viability [4] 103% | viability [5] 86.2% | differential viability (reversal) ([6]; H69AR cells + 2 uM doxorubicin) -3.43% | inhibition [7] -5.2% | inhibition [8] 0.33% | growth inhibition [9] -4.67% | growth inhibition [10] 0.29% | viability increase [11] -2.4% | viability [12] 89.7% | viability [13] 86.9% | inhibition [14] 0.17% | RAM network inhibition [15] 3.18%
86.2%: viability [6, 17]

CCOC(=O)c1ccc(-n2c(C)nc3c(cnn3-c3ccccc3C)c2=O)cc1
98.1%: viability [6, 17]
inactive: Her2 level [2] 108% | viability [3] 94% | viability [4] 117% | viability [5] 98.1% | differential viability (reversal) ([6]; H69AR cells + 2 uM doxorubicin) -3.79% | inhibition [7] -0.8% | inhibition [8] -3.93% | growth inhibition [9] 2.42% | growth inhibition [10] 2.89% | viability increase [11] -0.28% | viability [12] 94.4% | viability [13] 91% | inhibition [14] 1.17% | RAM network inhibition [15] 2.95%
94%: viability [1]
102%: viability [6, 16]
